Screens: PubChem, The Scripps Research Institute Molecular Screening Center
DAX1 inh-1 = DAX1 (NR0B1) inhibition, primary screen | HEK293T StAR-luciferase reporter, SF-1/DAX-1 repression relief | inhibition, % at 6.8 µM | hit rate 1.1% among 370,000;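 active = inhibition above the mean over all tested compounds plus 3 SD, cut at about 3.6% in these data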;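 also: 0% = DAX-1 cells with DMSO and 100% = cells lacking DAX-1 with DMSO; higher inhibition means more luminescence from relief of DAX-1 repression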
DAX1 inh-2 = NR0B1 (DAX1) inhibition; inhibition, % at 6.75 µM; hit rate 0.99% among 340,000; HEK293 Gal4-DAX1 luciferase reporter, luminescence; P51843;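 active = inhibition above the mean over all tested compounds plus 3 SD, cut at about 4.2% in these data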;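 also: 0% = DAX1-transfected cells with DMSO and 100% = empty-vector control cells with DMSO; inhibition shows as a rise in luminescence from relieved DAX1 repression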
Target sequence (P51843 207-470 limits assumed): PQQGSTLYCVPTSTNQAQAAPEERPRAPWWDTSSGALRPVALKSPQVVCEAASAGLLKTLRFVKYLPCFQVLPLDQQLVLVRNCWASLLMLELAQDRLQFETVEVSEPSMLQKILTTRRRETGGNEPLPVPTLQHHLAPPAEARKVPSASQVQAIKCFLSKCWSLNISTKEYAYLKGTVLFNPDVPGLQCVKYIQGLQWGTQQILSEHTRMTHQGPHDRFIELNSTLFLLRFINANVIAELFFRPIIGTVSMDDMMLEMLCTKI
hgDAF12 agonist = activates the H. glycines DAF-12 receptor ligand-binding domain; HEK293 GAL4-hgDAF12 UAS-luciferase reporter, agonist luminescence; normalized to butyrate control; activation, % at 6.8 µM; hit rate 1.8% among 370,000; AID 687014;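 active = activation above a cutoff set at the mean of all screened compounds plus 3 SD, cut at about 10% in these data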;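 also: 0% = DMSO wells and 100% = sodium butyrate wells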
ssDAF12 agonist = activates DAF-12 receptor from parasite S. stercoralis | HEK293 ssDAF-12/GRIP1 lit1-tk-luc reporter, luminescence; % of 3 µM dafachronic acid response | activation, % at 6.8 µM | hit rate 1% among 370,000;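 active = activation above the mean over all tested compounds plus 3 SD, cut at about 0.9% in these data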;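 also: 0% = DMSO-only wells and 100% = 3 µM delta7-dafachronic acid wells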
hcDAF12 agonist = activators of H. contortus DAF-12 nuclear receptor. hit rate 1.4% among 370,000. activation, % at 6.8 µM. HEK293 hcDAF-12 lit1-tk-luc reporter, luminescence; 0% DMSO, 100% Δ7-dafachronic acid;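 active = activation above the mean of all tested compounds plus 3 SD, cut at about 5.5% in these data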;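 also: 100% = response to 3 µM Δ7-dafachronic acid high control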
LXRb hcDAF ctr = activates human LXR-beta, counter-screen for hcDAF-12 agonists. shares compounds with hcDAF12 agonist. activation, % at 6.8 µM. AID 743027. HEK293 Gal4-LXR tk-luc reporter, luminescence, 24 h; normalized: DMSO 0%, positive control 100%. 3,400 tested, under 10 active;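 active = mean percent activation of the reporter above a cutoff set as the average over tested compounds plus their standard deviation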
hcDAF12 conf = hcDAF-12 agonism, confirmation assay. hit rate 61% among 3,400. activation, % at 6.8 µM. shares compounds with hcDAF12 agonist. HEK293 hcDAF-12 lit1-tk-luc reporter, luminescence; % of Δ7-dafachronic acid response;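 active = mean activation across triplicate tests above the threshold derived from the earlier primary screen, cut at about 5.5% in these data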;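 also: 0% = DMSO only wells and 100% = 3 µM Δ7-dafachronic acid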
Active calls of the source: *; . = not tested or not shown. Sampled rows, rich in hits. Any-hit rate of the full collection: about 4.1%.

SMILES	DAX1 inh-1	DAX1 inh-2	hgDAF12 agonist	ssDAF12 agonist	hcDAF12 agonist	LXRb hcDAF ctr	hcDAF12 conf
O=C(CSc1ccc2ccccc2n1)c1ccccc1	1	1	10	1.4*	9.3*	0	8.2*
Cc1ccc(NC(=O)c2ccc(OC(=O)COc3cccc(Cl)c3)cc2)cc1	3.9*	1	12*	0	7.6*	1	4
CC1(C)CC(=O)C(C#N)=C(NCCCO)C1	1	0	-3	-1	-1	.	.
O=C(OCc1nc2ccccc2s1)c1cccc(S(=O)(=O)N2CCOCC2)c1	2	2	8	1	7.7*	1	9.2*
O=C(N/N=C/c1ccccc1O)c1cccc(C(F)(F)F)c1	-3	-2	-7	-2	-3	.	.
Cn1sc(NC(=O)c2ccc(Cl)cc2)nc1=O	1	0	3	0	3	.	.
O=C(NC(=S)Nc1ccc(Cl)cc1)c1ccccc1	1	1	13*	-1	8.0*	1	3
O=C(COC(=O)c1n[nH]c2ccccc12)Nc1ccccc1F	2	2	7	1.8*	6.8*	1	8.2*
CCOC(=O)c1ccc(-c2ccc(/C=N/NC(=O)Cc3nnc(N)s3)o2)cc1	3.7*	1	7	0	8.8*	0	4
Cc1nc(C)c(-c2csc(Nc3ccc(O)cc3C)n2)s1	-1	0	-3	-1	-3	.	.
N#CCC1(O)C(=O)Nc2ccccc21 (stereo not given)	1	.	2	-1	2	.	.
Cc1cc(N2CCN(C(=O)OC(C)(C)C)C[C@@H]2C)ccc1N1C[C@@H](C)O[C@@H](C)C1	-2	.	2	-1	0	.	.
Cc1ccc(/C=N/Nc2nnc(Cl)c3ccccc23)cc1	2	1	8	3.7*	11*	2	18*
C/C(=N\NC(=O)Cc1cccs1)c1ccco1	0	.	2	-1	0	.	.
CNc1cnn(-c2ccc(C)cc2)c(=O)c1Cl	3	3	10	1	8.1*	1	9.1*
CCc1ccc2oc(-c3cc(N)ccc3O)nc2c1	2	-2	8	0	8.3*	1	7.7*
CCc1ccc2oc(-c3cc(N)ccc3Cl)nc2c1	2	2	9	1.3*	14*	1	9.8*
O=C(O)c1ccc(-n2c(-c3cc(-c4ccco4)[nH]n3)n[nH]c2=S)cc1	0	-1	0	-1	-1	.	.
O=C(OC12CCCN(C1)/C(=C/c1cccnc1)C2)c1ccc(F)cc1 (stereo not given)	-3	.	-5	-2	-6	.	.
O=C(Nc1ccc(F)cc1)c1nc[nH]c1C(=O)Nc1ccccc1[N+](=O)[O-]	0	-1	6	-1	-1	.	.
CC(C)c1ccc2oc(-c3ccc(N)cc3)nc2c1	2	-2	8	1	12*	2	15*
Cn1c(/C(C#N)=C(\O)c2ccc(Cl)s2)nc2ccccc21	1	1	3	0	8.0*	0	8.3*
CCOC(=O)c1[nH]c2ccccc2c1NC(=S)Nc1ccccc1C	3	2	6	1.1*	10*	0	6.6*
Cc1ccc(-c2nc3cc(C)ccc3o2)cc1	3	3	12*	1.7*	11*	2	21*
O=C(CSc1ncnc2ccccc12)c1ccc2c(c1)OCCO2	0	-2	5	-1	-1	.	.
SMILES	DAX1 inh-1	DAX1 inh-2	hgDAF12 agonist	ssDAF12 agonist	hcDAF12 agonist	LXRb hcDAF ctr	hcDAF12 conf
Cn1c(=N)n(CC(=O)O)c2ccccc21	0	1	1	-1	3	.	.
Cc1occc1-c1nnc(SCC(=O)Nc2ccccn2)n1-c1ccccc1	0	.	2	0	-3	.	.
COc1ccc(-c2cccc3c4c([nH]c23)[C@@H]2C[C@H]3[C@@H](C(=O)N2CC4)[C@H](C)ON3C)cc1	0	.	4	-2	-1	.	.
CCOC(=O)c1sc(Nc2ccccc2Cl)nc1C	2	0	8	-1	0	.	.
COC(=O)[C@@H]1C[C@@]2(c3ccccc3)c3ccccc3N(S(=O)(=O)c3ccccc3)[C@H]2N1C(=O)CNC1CCCCC1	0	.	1	-1	-1	.	.
Cc1cc(C)n2nc(-c3ccc(Br)cc3)cc2n1	2	4.7*	11*	1.5*	14*	1	11*
Cc1cc(C)nc(NC(=S)NC(=O)c2ccccc2F)n1	0	.	1	-1	1	.	.
Cc1[nH]c(=O)[nH]c(=O)c1CCSSCCc1c(C)[nH]c(=O)[nH]c1=O	-1	.	4	-1	-1	.	.
CN1CCN(CCCNC(=O)Cn2nc(-c3ccccc3)ccc2=O)CC1	1	0	2	-2	8.5*	0	0
COc1ccc(-c2cc3nc(C)cc(C)n3n2)cc1	3	8.0*	12*	2.7*	9.2*	1	13*
CCCCN1CCN(C2=Nc3ccccc3Sc3ccccc32)CC1	0	.	2	-1	-2	.	.
NC(=O)c1cc2ccccc2o/c1=N/NC(=O)c1cccs1	-2	1	3	-1	0	.	.
O=C(C1=C(O)C(=O)N(CCN2CCOCC2)C1c1cccc(F)c1)c1cc2ccccc2o1 (stereo not given)	0	0	1	0	8.3*	0	3
CCc1ccc(NC(=O)C(=O)N/N=C(\C)CC(=O)Nc2ccc(OC)cc2)cc1	0	1	0	-1	5	.	.
C=CCN(C(=O)CNC(=O)c1ccco1)C(C(=O)NC1CCCC1)c1cccs1 (stereo not given)	1	1	-4	-2	-2	.	.
C(=C\c1ccco1)/c1ccc2ccccc2n1	1	.	2	0	7.3*	1	13*
COc1cc2c(cc1NC(=O)c1ccccc1F)CCCC2	2	0	10	0	8.2*	0	6.7*
Cc1ccc(O)c(N=CC2=C(O)c3ccccc3C2=O)c1	3	0	7	0	6.8*	1	2
COc1cc(/C=N/Nc2ccc3ccccc3c2)ccc1OC(=O)c1ccco1	0	1	5	0	6.8*	0	7.5*
CCCCc1ccc(NC(=O)CC(C)=O)cc1	0	1	1	-2	0	.	.
O=C1c2cccc3cc([N+](=O)[O-])cc(c23)C(=O)N1CCN1CCCC1	-2	2	-1	7.1*	44*	2	17*
c1cncc(-c2nc(-c3ccc4c(c3)OCO4)cs2)c1	2	1	12*	0	6.8*	1	5
Cc1cc(C)cc(C(=O)OCC(=O)NCc2cccs2)c1	0	2	0	-2	-3	.	.
